High-throughput results from PubChem BioAssay.
A selection: hits, their analogues and other compounds. The true share with any hit is near 1.5%.
SARS 3CLpro inh = SARS-CoV 3CLpro protease inhibition; 290,000 compounds, 0.14% hits; AID 1706; recombinant SARS-CoV 3CLpro, quenched FRET peptide cleavage; P0C6X7; inhibition, % at 6 µM; in the data active means inhibition above about 12%
CCHFV vOTU inh = CCHFV vOTU protease inhibition. Pep-AMC fluorescence. inhibition, % at 11.5 µM. 370,000 compounds, 0.55% hits. AID 651958; in the data active means inhibition above about 30%; further: 0% = vehicle wells with enzyme and 100% = no enzyme wells
DUSP3 inh = inhibitors of human VHR1 phosphatase (DUSP3). P51452. recombinant VHR phosphatase, pNPP absorbance. inhibition, % at 13.3 µM. 290,000 compounds, 0.52% hits. AID 1654; in the data active means inhibition above about 50%
RecA intein inh = blocks M. tuberculosis RecA intein splicing | cell-free RecA intein splicing, fluorescence | 290,000 compounds, 0.75% hits | inhibition, % (concentration not given with the values) | P9WHJ3; in the data active means inhibition above about 30%;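 further: 0% = vehicle wells and 100% = reference inhibitor control wells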
Target sequence (P9WHJ3 whole entry, looked up): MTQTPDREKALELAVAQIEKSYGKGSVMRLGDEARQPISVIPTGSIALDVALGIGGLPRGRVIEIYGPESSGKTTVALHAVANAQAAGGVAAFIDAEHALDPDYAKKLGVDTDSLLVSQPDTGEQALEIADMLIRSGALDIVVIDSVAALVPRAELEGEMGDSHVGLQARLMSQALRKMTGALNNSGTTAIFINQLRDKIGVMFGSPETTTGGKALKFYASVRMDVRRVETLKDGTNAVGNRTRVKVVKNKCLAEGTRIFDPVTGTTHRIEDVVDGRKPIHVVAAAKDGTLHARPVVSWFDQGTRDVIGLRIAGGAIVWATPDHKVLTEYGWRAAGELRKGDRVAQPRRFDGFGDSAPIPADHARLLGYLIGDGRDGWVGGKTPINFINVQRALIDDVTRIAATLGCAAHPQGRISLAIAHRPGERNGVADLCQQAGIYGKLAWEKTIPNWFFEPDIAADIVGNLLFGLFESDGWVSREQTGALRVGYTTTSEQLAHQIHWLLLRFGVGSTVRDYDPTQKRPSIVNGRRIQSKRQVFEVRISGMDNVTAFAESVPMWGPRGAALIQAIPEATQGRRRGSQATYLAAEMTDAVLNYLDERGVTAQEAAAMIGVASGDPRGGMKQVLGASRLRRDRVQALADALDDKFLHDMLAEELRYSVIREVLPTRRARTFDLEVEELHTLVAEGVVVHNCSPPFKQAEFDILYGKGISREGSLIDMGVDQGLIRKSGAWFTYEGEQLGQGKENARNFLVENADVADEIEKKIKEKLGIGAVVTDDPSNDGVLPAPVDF
Starred values were filed as active, the others as inactive; x = no result given; ! = a repeat was not active.

SMILES	SARS 3CLpro inh	CCHFV vOTU inh	DUSP3 inh	RecA intein inh
Cc1ccc(CCNC(=O)CN(C)S(=O)(=O)c2ccc3c(c2)n(C)c(=O)c(=O)n3C)cc1	-0.6	0.5	21.3	1.0
N#C/C(=C/c1ccc2c(c1)OCO2)C(=O)Nc1ccc(O)cc1	3.6	-5.1	5.1	58.8*
CCc1sc(C(=O)Nc2cccnc2)cc1Br	-1.7	-3.7	19.2	2.2
COc1c(O)cc2c(c1O)C1OC(CO)C(O)C(O)C1OC2=O (stereo not given)	x	1.1	x	x
O=c1[nH][nH]c2c1[C@H](CCc1cccc(Cl)c1)O[C@H](CCc1ccccc1)C2	x	15.9	x	x
COc1ccc2c(COC(=O)[C@@H]3CCCN3S(=O)(=O)c3ccc(Cl)cc3)cc(=O)oc2c1	x	-25.4	x	x
COc1ccc(-c2[nH]nc3c2C(c2ccsc2)C(C#N)=C(N)O3)cc1 (stereo not given)	3.8	-1.5	37.0	70.9*
C/C(=N\N1C(C)CCCC1C)c1ccccc1O (stereo not given)	-5.2	-6.7	52.6*	3.8
CCCc1[nH]nc2c1C(c1cccnc1)C(C#N)=C(N)O2 (stereo not given)	-1.6	1.4	1.1	x
O=C(CNC(=O)/C=C/c1ccccc1)N=Nc1c(O)n(Cc2ccccc2)c2ccccc12	0.3	-8.1	56.2*	0.1
C#CCONC(=O)c1cc(OCC(F)(F)F)ccc1OCC(F)(F)F	2.4	9.3	52.7*	-2.3
COc1ccc(C#CCN(Cc2ccc(OC)cc2OC)C(N)=NC(=O)CCc2ccccc2)cc1	x	5.2	x	x
CN=c1sc(C(=O)Nc2ccccc2)c(C)n1C	8.9	-6.3	-6.4	-0.8
COC(=O)[C@]12C[C@H](CC(=O)N3CCN(C(=O)c4ccco4)CC3)C(=O)N(CCc3ccc(OC)c(OC)c3)C1=C[C@H](C(C)C)O[C@@H]2C1CC1	x	-1.8	x	x
Cc1ccc(C(=O)NCCCNCCCNC(=O)c2ccc(C)nc2)cn1	0.4	-0.4	4.3	-7.1
CC1=NN(c2ccccc2)C(=O)/C1=C\c1cn(C)c2ccccc12	1.9	8.6	4.7	38.9*
Cc1cn([C@H]2C[C@H](O)[C@@H](/C=C/C(=O)NCCC(c3ccccc3)c3ccccc3)O2)c(=O)[nH]c1=O	x	0.2	x	x
C[n+]1cn(/N=C/c2ccccc2)c2ccccc21	0.3	-5.8	53.8*	-0.1
O=c1oc2ccccc2n1Cc1cccc(F)c1	0.7	-11.3	52.6*	1.2
COc1ccc(N2CCC(CNC(=O)Nc3ccc(Cl)cc3)C2)cc1 (stereo not given)	-0.5	-7.8	52.1*	1.1
Cc1nc(-c2ccccc2)sc1C1(C)CC(c2cccc([N+](=O)[O-])c2)=NO1 (stereo not given)	x	-3.5	7.3	3.0
COc1ccccc1/C=C(/CC(=O)NCc1ccccc1)c1nc2ccccc2s1	4.5	6.9	53.8*	5.9
O=C(Cn1c(=O)[nH]c2ccccc2c1=O)N1CCN(Cc2ccc3c(c2)OCO3)CC1	3.5	10.8	6.8	0.5
CNC(=O)COc1ccccc1C(=O)Nc1ccc2c(c1)oc1ccccc12	0.4	-3.6	55.3*	3.2
O=C(CCl)Nc1ccccc1C(=O)Nc1ccc2c(c1)OCO2	-5.1	-15.0	7.7	37.9*
SMILES	SARS 3CLpro inh	CCHFV vOTU inh	DUSP3 inh	RecA intein inh
Cc1ccc(-n2nc(C)c(NS(=O)(=O)c3ccccc3)c2C)cc1C	4.3	-8.9	-1.7	0.4
O=C(NC(=S)Nc1ccccc1)c1csnn1	-1.6	-14.5	2.6	-4.6
C=CCN1[C@H](CO)[C@H](c2ccc(Br)cc2)[C@@H]1C#N	x	9.1	x	x
Cc1ccc(NC(=S)N2CCC(NC(=O)c3cccc(F)c3)CC2)cc1	2.3	4.9	54.8*	-0.1
O=C(O)c1ccc(N(Cc2ccccc2)S(=O)(=O)c2ccccc2)cc1	3.0	-11.6	58.7*!	0.5
O=S1(=O)N=C(Nc2ccc(N3CCOCC3)cc2)c2ccccc21	-0.3	9.2	17.8	-5.6
Cc1c(C(=O)O)[nH]c2ccc([N+](=O)[O-])cc12	2.9	13.4	-11.3	x
O=C(OCc1c(F)cccc1Cl)c1cccnc1Cl	-1.2	-3.5	18.7	1.3
CCN(CC)CCN(Cc1cc2cc3c(cc2[nH]c1=O)OCCO3)C(=S)NCCCN(C)C	-1.2	-13.1	13.9	-2.5
COc1cccc(CC(=O)NCC2CCN(C(=O)C(=O)c3cccs3)CC2)c1	x	8.9	x	x
O=C(NCCO)c1ccc2nc(-c3ccco3)c(-c3ccco3)nc2c1	3.6	77.3*	41.6	12.5
O=C(NCC1CCCO1)C1CCCN(S(=O)(=O)c2ccc(Cl)cc2)C1 (stereo not given)	-1.4	5.2	50.4*	-2.1
COC(=O)C(C)Sc1ncnc2c1nnn2-c1ccc(F)cc1 (stereo not given)	4.7	-14.4	21.4	52.7*
CCOc1cccc2cc(C(N)=O)c(=N)oc12	3.4	-0.4	16.3	x
CC1=C(C(=O)N2CCOCC2)C(c2ccc(OC(F)F)cc2)NC(=S)N1c1ccccc1 (stereo not given)	0.0	1.0	53.2*	10.2
O=C(CCC1CCCN(C(=O)c2cc(C3CC3)[nH]n2)C1)N1CCN(c2ccccn2)CC1 (stereo not given)	-4.1	-12.4	51.6*	-5.3
COc1ccc(S(=O)(=O)NC(=O)C2(C)CCN2C(=O)CCC2CCCC2)cc1OC (stereo not given)	x	5.5	x	x
Cc1cc(O)ccc1Nc1nc(-c2cccs2)cs1	-0.3	15.9	16.5	30.3*
O=C(Nc1ccccc1Oc1cccnc1)C1CCCN(Cc2ccc(F)cc2)C1 (stereo not given)	-2.8	-5.8	57.1*	2.6
COc1ccc(-n2ncc3c2CC(C)(C)CC3NC(=O)CCN2CCCCC2=O)cc1 (stereo not given)	6.9	3.2	1.8	-0.4
CCC(=O)Nc1nc2ccccc2n1CCN(C)C	-2.9	6.9	57.4*	-1.4
S=C(NCc1ccccc1)NNc1nc2ccccc2[nH]1	1.3	-9.8	9.1	1.9
Oc1ccc(Nc2nc(-c3ccc(O)cc3)cs2)cc1	-6.0	0.9	9.6	33.5*
O=C(NC1CC2CCCC(C1)N2Cc1ccccc1)c1cccc(F)c1 (stereo not given)	-1.3	-14.4	55.7*	1.2
Nc1ccc2nc(CCCCCCc3nc4ccc(N)cc4[nH]3)[nH]c2c1	4.0	12.1	38.3	7.4
SMILES	SARS 3CLpro inh	CCHFV vOTU inh	DUSP3 inh	RecA intein inh
CCOC(=O)N1CCN(C2=C(NS(=O)(=O)c3ccccc3)C(=O)c3ccccc3C2=O)CC1	-0.2	88.8*	-17.6	-1.7
Clc1ccc(N=c2ssnc2Cl)nc1	-2.2	15.4	61.3*	-8.5
COc1ccc(OC)c(CCNC(=O)C(C)n2nc(C)c3c(C)n(-c4ccc(C)cc4)nc3c2=O)c1 (stereo not given)	-0.8	8.1	55.6*	5.0
COc1ccc(N(C=O)C(C(=O)Nc2c(C)cccc2C)c2ccccc2)cc1 (stereo not given)	x	5.9	x	3.8
CCCCC1=CC2=CC(=O)C(C)(OC(=O)c3cnc4ccccc4n3)C(=O)C2=CO1 (stereo not given)	x	x	-0.3	33.9*
Cc1c(C#N)c(NC(=O)CCl)n(Cc2ccc(F)cc2)c1C	1.1	-6.0	16.0	56.5*
